Screening results deposited in PubChem BioAssay by National Center for Advancing Translational Sciences (NCATS).
RECQ1 helicase – qHTS Assay for Inhibitors of RecQ-Like Dna Helicase 1 (RECQ1); RECQ1 DNA unwinding, red fluorescence kinetic read; Potency, µM (highest dose often 57.3 µM), actives largely listed as inhibitors; 240,000 tested, 0.54% active; note: nearly all actives have a fitted effect of over 30% in size
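RECQ1T1 50 nM; forked duplex (20 bp + 30-nt ss tails) 200 nM, ATP 2 mM final; pH 8.0, 2 mM MgCl2, 2.5 ug/ml poly(dI-dC); 15 min compound preincubation; discontinuous kinetic read over 2 h at RT.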
WRN inhibitor – qHTS for Inhibitors of WRN Helicase; Bifunctional 3'-5' exonuclease/ATP-dependent helicase WRN (Homo sapiens), Q14191; WRN helicase unwinding, fluorescent forked duplex, kinetic; Potency, µM (series often up to 114 µM), usual class: inhibitors; 360,000 tested, 0.46% active; AID 651768, 2012; note: nearly all actives have a fitted effect of over 55% in size
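Screening of the MLSMR collection measured strand separation of a quenched forked DNA duplex (100 nM) by 20 nM WRN with 2 mM ATP, all final. Compounds were preincubated with enzyme 15 min at room temperature.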
TRb SRC2 PPI – qHTS for Inhibitors of the Interaction of Thyroid Hormone Receptor and Steroid Receptor Coregulator 2. Thyroid hormone receptor beta (Homo sapiens), P10828. TRbeta-SRC2 peptide binding, fluorescence polarization; receptor liganded with 1 µM T3. Potency, µM (titrated, usually from 106 µM), actives largely listed as inhibitors. 280,000 tested, 0.065% active; note: nearly all actives have a fitted effect of over 50% in size
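Binding of a 20-amino-acid Texas Red SRC2 peptide (20 nM) to TRb ligand-binding domain (0.6 uM) with agonist T3 at 1 uM was followed by fluorescence polarization after a 5 hr room-temperature incubation.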
APEX1 inh – qHTS Assay for Inhibitors of the Human Apurinic/apyrimidinic Endonuclease 1 (APE1); recombinant APE1, TAMRA/BHQ-2 abasic DNA cleavage fluorescence; Potency, µM (series often up to 65.8 µM), most hits filed as inhibitors; 350,000 tested, 0.35% active; AID 2517, 2012; note: nearly all actives have a fitted effect of over 55% in size
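Enzyme (0.75 nM final) and test compound are incubated 15 min at room temperature before adding 50 nM quenched THF abasic-site duplex. Cleavage dequenches TAMRA, followed at 525/598 nm over three reads one minute apart.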
BLM inh – qHTS Assay for Inhibitors of Bloom's syndrome helicase (BLM). recombinant BLM DNA unwinding, fluorescence dequenching. Potency, µM (doses to about 56.1 µM), usual class: inhibitors. RecQ-like DNA helicase BLM (Homo sapiens), P54132. 350,000 tested, 0.2% active; note: nearly all actives have a fitted effect of over 35% in size
Target sequence (P54132 whole entry, looked up): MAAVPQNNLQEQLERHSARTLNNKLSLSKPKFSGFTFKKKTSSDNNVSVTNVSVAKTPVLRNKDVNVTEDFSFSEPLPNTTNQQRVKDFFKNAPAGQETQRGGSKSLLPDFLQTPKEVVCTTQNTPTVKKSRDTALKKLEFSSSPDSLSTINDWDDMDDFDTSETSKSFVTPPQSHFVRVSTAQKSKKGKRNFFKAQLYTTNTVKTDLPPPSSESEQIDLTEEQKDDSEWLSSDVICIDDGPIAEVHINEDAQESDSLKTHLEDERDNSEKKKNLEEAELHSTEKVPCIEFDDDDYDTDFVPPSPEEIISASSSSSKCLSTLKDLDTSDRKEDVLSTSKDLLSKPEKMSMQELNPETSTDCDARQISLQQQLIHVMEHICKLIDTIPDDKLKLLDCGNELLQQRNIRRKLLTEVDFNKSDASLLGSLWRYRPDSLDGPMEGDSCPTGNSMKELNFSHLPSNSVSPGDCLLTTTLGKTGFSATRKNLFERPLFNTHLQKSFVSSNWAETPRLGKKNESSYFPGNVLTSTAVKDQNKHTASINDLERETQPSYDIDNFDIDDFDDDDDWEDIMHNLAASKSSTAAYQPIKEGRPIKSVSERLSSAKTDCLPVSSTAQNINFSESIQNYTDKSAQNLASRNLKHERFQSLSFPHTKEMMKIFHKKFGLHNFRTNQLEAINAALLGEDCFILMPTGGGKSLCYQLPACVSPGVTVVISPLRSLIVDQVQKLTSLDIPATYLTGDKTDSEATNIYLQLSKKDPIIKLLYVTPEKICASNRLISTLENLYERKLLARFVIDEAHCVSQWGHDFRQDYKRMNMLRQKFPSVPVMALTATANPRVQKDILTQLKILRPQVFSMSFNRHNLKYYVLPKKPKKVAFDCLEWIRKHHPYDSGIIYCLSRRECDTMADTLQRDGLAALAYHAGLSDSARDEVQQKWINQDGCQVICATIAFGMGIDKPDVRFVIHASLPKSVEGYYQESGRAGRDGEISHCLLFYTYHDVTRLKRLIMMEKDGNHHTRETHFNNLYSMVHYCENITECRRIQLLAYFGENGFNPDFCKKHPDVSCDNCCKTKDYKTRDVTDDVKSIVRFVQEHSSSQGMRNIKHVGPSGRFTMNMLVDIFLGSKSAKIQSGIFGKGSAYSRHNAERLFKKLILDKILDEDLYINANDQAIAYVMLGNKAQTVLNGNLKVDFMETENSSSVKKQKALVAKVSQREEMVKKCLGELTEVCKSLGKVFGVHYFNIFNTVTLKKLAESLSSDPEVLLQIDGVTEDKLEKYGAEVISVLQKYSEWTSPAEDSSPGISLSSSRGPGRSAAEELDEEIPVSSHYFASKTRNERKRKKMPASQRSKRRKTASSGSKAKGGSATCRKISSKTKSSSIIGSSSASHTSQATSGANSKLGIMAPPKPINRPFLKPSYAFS
TexasRed fluor – Total Fluorescence Counterscreen for Inhibitors of the Interaction of Thyroid Hormone Receptor and Steroid Receptor Coregulator 2. TRb/SRC2 Texas Red total fluorescence interference. Potency, µM (doses to about 106 µM). 280,000 tested, 0.29% active; active = well fitted curve in either direction with a large enough effect; inconclusive = small, poorly fitted or top-dose-only effect
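Human TRb ligand-binding domain at 0.6 uM with 20 nM Texas Red SRC2 peptide in Tris buffer containing 1 uM T3 and 5% DMSO, incubated with compound 5 h at ambient temperature. Total fluorescence (555/632 nm) calculated as parallel + 2 × perpendicular.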
Hits are given with their value; . = inactive; ? = inconclusive; / = no result given; [ ] = another dose, or the depositor's remark. Only some compounds are listed: those with a hit (about 0.91% of all), similar ones and a draw of the others. Unless noted, calls come from the whole dose curve; as a rule, active = well fitted curve in the direction sought with a large enough effect; inconclusive = small, poorly fitted or top-dose-only effect, or another doubt; inactive = no such curve, though single readings can be large; an effect the other way counts as inactive or inconclusive.

SMILES	RECQ1 helicase	WRN inhibitor	TRb SRC2 PPI	APEX1 inh	BLM inh	TexasRed fluor
CCOc1ccc(NC(=O)N2CCN(c3nnc(C)c4c(C)n(-c5ccccc5)nc34)CC2)cc1	/	/	.	/	.	0.0005µM[quencher]
COC(=O)NC(CC(C)=O)c1cccc(F)c1 (stereo unspecified)	.[11.5 µM]	/	.[11.2 µM]	.[12.4 µM]	.[12.4 µM]	.[11.2 µM]
CC1(C)CC2CC(C)(CN2C(=O)COC(=O)c2ccc(O)cc2O)C1 (stereo unspecified)	/	.	/	10.6µM	/	/
CCOC(=O)C1=C(C)OC2(O)c3ccccc3C(=O)C12O (stereo unspecified)	.	.	.	?	?	.
O=C(Nc1ccc(Br)cc1)N1CCC(CN2CCCC2)CC1	/	/	?	/	.	45µM[quencher]
O=C(Cc1cccs1)N/N=C/C=C\c1ccco1	?	?	.	.	.	.
CCCCCc1ccc(OCCC[n+]2ccccc2)c(CCCCC)c1	.	.	71µM	.	.	.
Cc1cc2nc3ccc(N(C)C)cc3nc2cc1N	/	50.1µM	/	/	/	/
CCCNC(=O)c1nnsc1S(=O)c1ccc(Cl)cc1 (stereo unspecified)	.	20µM	.	.	.	.
Cc1cc(=O)oc2cc3c(cc12)OCO3	/	.	/	.	.	/
O=[N+]([O-])c1cc(Br)cc(C=Nc2ccc3c(c2)OCO3)c1O	?	.	.	.	14.1µM	.
COc1ccc(NC(=O)c2cc(S(=O)(=O)N3CCOCC3)cn2C)cc1Cl	/	.	.	.	.	10µM[quencher]
O=C(NCc1cccs1)C1CCN(C(=O)N2CCOc3ccccc32)CC1	/	/	.	/	.	0.56µM[quencher]
O=C1NN(c2ccc(F)c(Cl)c2)C(=O)/C1=C\c1cccc(OC(=O)c2cccs2)c1	.	50µM	.	.	.	.
CN(C)c1ccc(NC(=O)CSc2nnc(-c3ccco3)c(-c3ccco3)n2)cc1	/	.	/	.	.	/
c1ccc2c(c1)Cc1ccccc1-2	/	/	.	/	/	.
NC(=O)COC(=O)c1ccc(Cl)c(S(=O)(=O)N2CCCCCC2)c1	.	.	.	.	.	.
CCOc1ccc(C2NC(=O)c3c(COC)cc(C)nc3N2Cc2ccccc2)cc1OC (stereo unspecified)	/	/	.	/	.	.
CSCCC(NC(=O)CCC(=O)OCC(=O)[C@@]1(O)CCC2[C@@H]3CCC4=CC(=O)C=C[C@]4(C)C3[C@@H](O)C[C@@]21C)C(=O)O (stereo partly specified)	/	.	/	.	.	/
Cc1ccc(N=c2ssnc2Cl)cc1	.	50µM	.	.	.	.
Cn1c(=O)c(=O)n(C)c2cc(C(=O)NCc3ccccc3Cl)ccc21	/	/	.	/	.	.
NC(=O)NC(CC(=O)NCCc1ccc(S(N)(=O)=O)cc1)c1ccc(Cl)cc1 (stereo unspecified)	.	.	.	.	.	.
CC1=C(c2ccc(C(C)C)cc2)S(=O)(=O)N=C1N1CCC(C(=O)NCCc2ccco2)CC1	/	/	.	/	.	25.1µM[quencher]
Cc1cc(Cl)ccc1N=c1ssnc1Cl	.	50µM	.	.	.	.
O=C(O)CC(NCc1ccco1)C(=O)OCCc1ccccc1 (stereo unspecified)	.	.	.	.	.	.
SMILES	RECQ1 helicase	WRN inhibitor	TRb SRC2 PPI	APEX1 inh	BLM inh	TexasRed fluor
CCN1C=C(Cc2ccc(OC)cc2)C2=C(C1)C(c1ccc(OC)cc1)C(C#N)=C(N)O2 (stereo unspecified)	.	.	?	.	.	50µM[fluorescent]
Cc1noc(C)c1NC(=O)N(C)C[C@H]1Oc2c(NS(=O)(=O)c3cn(C)cn3)cccc2C(=O)N([C@H](C)CO)C[C@@H]1C	/	.	/	.	/	/
CCCSc1ncc(Cl)c(C(=O)N(Cc2ccc(N(C)C)cc2)C2CCS(=O)(=O)C2)n1 (stereo unspecified)	/	/	.	/	.	4.47µM[quencher]
COc1ccc(NC(=O)CN(C)CC(=O)Nc2cccc(F)c2)cc1S(=O)(=O)N1CCCCC1	/	50µM	/	/	/	/
Cn1c(=O)c(C(=O)COC(=O)c2cc(-c3ccco3)nc3ccccc23)c(N)n(Cc2ccccc2)c1=O	32µM	/	.	?	?	.
C=CCn1c(SCC(=O)N2CCOCC2)nc2scc(-c3ccco3)c2c1=O	.	56µM	.	.	18µM	.
C[C@@H]1CN([C@H](C)CO)S(=O)(=O)c2ccc(C#Cc3cccc(F)c3)cc2O[C@@H]1CN(C)C(=O)CN1CCOCC1	/	.	/	/	/	/
O=C(Nc1ccc(C(=O)Nc2ccc(C(=O)Nc3ccc(S(=O)(=O)O)c4cc(S(=O)(=O)O)cc(S(=O)(=O)O)c34)cc2)cc1)Nc1ccc(C(=O)Nc2ccc(C(=O)Nc3ccc(S(=O)(=O)O)c4cc(S(=O)(=O)O)cc(S(=O)(=O)O)c34)cc2)cc1	6.31µM	/	?	7.94µM	.	.
CCCCC/C=C\C/C=C\C/C=C\C/C=C\CCCCCC(=O)O	.	/	.	.	.	.
COc1ccc(OC)c(NC(=O)c2ccc(-c3nc(COc4ccccc4)c(C)o3)cc2)c1	/	/	.	/	.	.
N#C/C(=C/c1ccc(N2CCOCC2)o1)c1nc2ccccc2[nH]1	?	56.2µM	.	.	?	?
CCCCC1=CC2=C(c3ccco3)C(=O)C(C)(OC(=O)c3ccc(OC)cc3)C(=O)C2=CN1CCOC (stereo unspecified)	.[11.5 µM]	.	.[11.2 µM]	.[12.4 µM]	.[12.4 µM]	.[11.2 µM]
CS(=O)(=O)n1nc(-c2ccc(Cl)cc2)nc1N	.	.	.	.	.	.
COc1ccc(C)cc1NC(=O)C1CCN(S(=O)(=O)c2cc(Br)cc3c2N(C(C)=O)CC3)CC1	/	/	.	/	.	.
CSc1nsc(/C=C/Nc2ccc(O)cc2C)c1C#N	?	?	44.7µM	?	.	50.1µM[fluorescent]
c1ccc(SSc2ccccn2)nc1	/	22µM	/	/	/	/
CSCCOC(=O)c1[nH]c2c(c1C)C(=O)CC(c1ccco1)C2 (stereo unspecified)	.	56µM	.	13µM	.	.
O=C(CS(=O)(=O)c1cccc2nsnc12)NCc1ccc(Cl)cc1	/	/	.	/	.	1.8µM[quencher]
COc1ccc([C@H]2CC(=O)C[C@@H](CCn3cc(C)nn3)O2)cc1	/	.	/	/	/	/
O=c1c(/C=N/Nc2ccccc2)c(Sc2nnnn2-c2ccccc2)nc2ccccn12	.	.	.	.	.	.
Cc1ccc(C)c(NC(=O)C(=O)NCCc2csc3nc(-c4ccccc4C)nn23)c1	/	/	.	/	.	22µM[quencher]
O=C(O)C1(C(=O)O)CCC1	/	.	/	.	/	/
CC(C)NC(=O)c1cnc2sc(N3CCCCCC3)nn2c1=O	/	/	.	/	.	.
Cc1cc(C(=O)N2CCN(S(=O)(=O)c3ccccc3C#N)CC2)c(C)o1	/	.	/	.	/	/
Cc1cc(O)c(-c2cc(O)c(C)cc2O)cc1O	.	.	.	.	.	.
CC(=O)/C(=N/Nc1ccccc1)Sc1nnc(CCc2ccccc2)n1-c1ccccc1	.	.	?	.	.	0.35µM[quencher]
O=c1/c(=C/c2ccccn2)sc2nc3ccccc3n12	.	.	.	.	.	.
O=C(/C=C/c1ccc(Br)cc1)NC(=O)c1ccccc1O	.	.	?	.	.	.
